Test [1] is described as follows: qHTS assay to identify small molecule antagonists of the peroxisome proliferator-activated receptor gamma (PPARg) signaling pathway - cell viability counter screen (AID 743194). Note: nearly all actives have a fitted effect of over 55% in size. Note: potency is the fitted concentration of half-maximal effect. The essentials:
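Cytotoxicity counter screen in PPARg-bla HEK293H cells, same wells as reporter assay. Compounds plus 50 nM rosiglitazone (final) for 17 h at 37 C, then viability read by CellTiter-Glo luminescence.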
(qHTS replaces the single test concentration by a dilution series.)

Test [2] in a line: qHTS assay for small molecule agonists of the antioxidant response element (ARE) signaling pathway - cell viability counter screen (AID 743203; calls by dose curve; note: nearly all actives have a fitted effect of over 55% in size; note: potency is the fitted concentration of half-maximal effect). A digest of the protocol: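 Cells (ARE-bla HepG2, 2,000/well) receive DMSO-dissolved compounds after a 5 hrs rest. Plates incubate 16 hrs at 37C/5% CO2. CellTiter-Glo luminescence is then recorded after 30 min at room temperature.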
Test [3] is described as follows: qHTS assay for small molecule activators of the heat shock response signaling pathway - cell viability counter screen (AID 743209). Note: nearly all actives have a fitted effect of over 50% in size. Note: potency is the fitted concentration of half-maximal effect. The essentials: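 Quantitative HTS format, Tox21 10K library. HeLa cells carrying an HSE-driven beta-lactamase reporter were treated 5 h at 37 C, then assessed for viability by CellTiter-Glo luminescence.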
Test [4] is described as follows: qHTS assay for small molecule activators of the heat shock response signaling pathway (AID 743210; active = well fitted activation curve with a large enough effect in the signal ratio in the repeat runs, with a control signal flat, not every such curve was filed as active; the % refers to the signal ratio; note: series mostly up to about 63 µM). The essentials:
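Quantitative high-throughput format using an engineered HeLa line in which heat shock response elements drive beta-lactamase; after 5 h with compound, cells received a B/G FRET substrate and fluorescence was read.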

Test [5] in a line: qHTS assay to identify small molecule agonists of the peroxisome proliferator-activated receptor delta (PPARd) signaling pathway - cell viability counter screen (AID 743211). Note: nearly all actives have a fitted effect of over 55% in size. Note: potency is the fitted concentration of half-maximal effect. The essentials:
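Read-out: CellTiter-Glo luminescence, 30 min RT, measured in the same wells as the beta-lactamase reporter. Cells: GeneBLAzer PPAR delta UAS-bla HEK293H, 3000 cells/well, compound exposure 17 h at 37C.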

Test [6] can be described thus: qHTS assay to identify small molecule agonists of the farnesoid-X-receptor (FXR) signaling pathway - cell viability counter screen (AID 743218). Note: nearly all actives have a fitted effect of over 45% in size. Note: potency is the fitted concentration of half-maximal effect. The essentials:
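In GeneBLAzer FXR-UAS-bla HEK 293T cells, compounds act for 16 h at 37 C. Cell viability is then scored in the reporter wells by CellTiter-Glo, 30 min at RT, luminescence.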

The target in test [7] is Bile acid receptor (Homo sapiens) (UniProt Q96RI1). Nature of the test: qHTS assay to identify small molecule agonists of the farnesoid-X-receptor (FXR) signaling pathway (AID 743220; active = well fitted activation curve with a large enough effect in the signal ratio in the repeat runs, not every such curve was filed as active; the % refers to the signal ratio). The essentials:
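Beta-lactamase reporter under UAS control in GeneBLAzer FXR HEK 293T cells (5000/well) measured with LiveBLAzer FRET substrate after 2 h at room temperature. Compound exposure lasted 16 h at 37C.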

Test [8] can be described thus: qHTS assay to identify aromatase inhibitors - cell viability counter screen (AID 743084).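 Note: cells stimulated with testosterone during compound exposure; nearly all actives have a fitted effect of over 55% in size.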 Note: potency is the fitted concentration of half-maximal effect.
A short description of test [9]: qHTS assay to identify small molecule that activate the aryl hydrocarbon receptor (AhR) signaling pathway - cell viability counter screen (AID 743086). Note: nearly all actives have a fitted effect of over 45% in size. Note: potency is the fitted concentration of half-maximal effect. A digest of the protocol:
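HepG2-AhR-luc (HG2L7.5c1) cells, 4000/well, treated 24 h at 37 C with compound; viability measured as CellTiter-Fluor fluorescence after 30 min in the same wells as the luciferase read.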

Test [10] is described as follows: qHTS assay for small molecule agonists of the antioxidant response element (ARE) signaling pathway (AID 743202; active = well fitted activation curve with a large enough effect in the signal ratio in the repeat runs, not every such curve was filed as active; the % refers to the signal ratio; note: potency is the fitted concentration of half-maximal effect). A digest of the protocol:
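Agonist mode reporter screen: HepG2 cells with ARE-controlled beta-lactamase are incubated with test compounds for 16 h at 37 C, and beta-lactamase activity is measured as fluorescence of cleaved B/G FRET substrate.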

Test [11] in a line: qHTS assay to identify small molecule antagonists of the peroxisome proliferator-activated receptor delta (PPARd) signaling pathway - cell viability counter screen (AID 743213). Note: nearly all actives have a fitted effect of over 50% in size. Note: potency is the fitted concentration of half-maximal effect. A digest of the protocol:
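PPARd-bla HEK293H cells were treated with compounds plus agonist L165041 (300 nM final) for 17 h at 37 C. Viability was then read in the same wells by CellTiter-Glo luminescence after 30 min at room temperature.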

Test [12] is described as follows: qHTS assay to identify small molecule antagonists of the farnesoid-X-receptor (FXR) signaling pathway - cell viability counter screen (AID 743221; active = well fitted cell-killing curve with a large enough effect in the repeat runs, not every such curve was filed as active; note: nearly all actives have a fitted effect of over 50% in size; note: potency is the fitted concentration of half-maximal effect). A digest of the protocol: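 HEK 293T FXR-bla cells, 5 h pre-incubation; compound + CDCA 50 uM final, 16 h, 37 C; beta-lactamase FRET read first, then CellTiter-Glo luminescence, 30 min RT.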
Test [13] addresses Vitamin D3 receptor (Homo sapiens) (UniProt P11473). Nature of the test: qHTS assay to identify small molecule agonists of the vitamin D receptor (VDR) signaling pathway (AID 743222; calls by dose curve). A digest of the protocol:
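Agonist activity measured in VDR-bla reporter cells. Exposure 16 h, 37C, 5% CO2; detection by B/G FRET substrate, 2 h RT.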

The target of test [14] is Aryl hydrocarbon receptor (Homo sapiens) (UniProt P35869). Description: qHTS assay to identify small molecule that activate the aryl hydrocarbon receptor (AhR) signaling pathway (AID 743085).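 For activation: HG2L7.5c1 human HepG2 liver cells with stably integrated DRE-driven firefly reporter; series mostly up to about 70 µM.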 Note: nearly all actives have a fitted effect of over 15% in size. Note: potency is the fitted concentration of half-maximal effect. A digest of the protocol:
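Luminescence read-out: ONE-Glo reagent, 30 min at room temperature, in HG2L7.5c1 HepG2 reporter cells treated 24 h at 37C. Viability was measured beforehand by CellTiter-Fluor fluorescence after 30 min at 37C.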

Test [15] has as its target Peroxisome proliferator-activated receptor gamma (Homo sapiens) (UniProt P37231). Nature of the test: qHTS assay to identify small molecule agonists of the peroxisome proliferator-activated receptor gamma (PPARg) signaling pathway (AID 743094; active = well fitted activation curve with a large enough effect in the signal ratio in the repeat runs, not every such curve was filed as active; the % refers to the signal ratio). A digest of the protocol: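 Stably transfected HEK293H cells (GeneBLAzer PPARg UAS-bla) were incubated with test substances for 17 h at 37C after a 5 h pre-incubation; beta-lactamase activity was then detected by FRET substrate fluorescence.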

The target of test [16] is Peroxisome proliferator-activated receptor delta (Homo sapiens) (UniProt Q03181). Description: qHTS assay to identify small molecule agonists of the peroxisome proliferator-activated receptor delta (PPARd) signaling pathway (AID 743212; calls by dose curve). The essentials: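 Quantitative high-throughput agonist screen in a HEK293H beta-lactamase reporter line under UAS control. Compounds in DMSO, at 37 C. Fluorescence read after 2 h with FRET substrate at room temperature.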

The target is the same in test [17]. Nature of the test: qHTS assay to identify small molecule antagonists of the peroxisome proliferator-activated receptor delta (PPARd) signaling pathway (AID 743215; active = well fitted inhibition curve with a large enough effect in the signal ratio in the repeat runs, not every such curve was filed as active; the % refers to the signal ratio;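 note: cells stimulated with agonist L165041 at 300 nM final during compound exposure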; note: potency is the fitted concentration of half-maximal effect). The essentials: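 Antagonist-mode beta-lactamase reporter screen: HEK293H cells with UAS-bla under PPARd control, stimulated by 300 nM L165041 (final) alongside test compound for 17 h at 37 C, then FRET fluorescence after 2 h substrate incubation.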

Test [18] deals with Peroxisome proliferator-activated receptor gamma (Homo sapiens) (UniProt P37231). Nature of the test: qHTS assay to identify small molecule antagonists of the peroxisome proliferator-activated receptor gamma (PPARg) signaling pathway (AID 743191; calls by dose curve; note: series mostly up to about 63 µM; nearly all actives have a fitted effect of over 30% in size). The essentials:
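GeneBLAzer PPARg UAS-bla HEK293H cells, 5 h post-plating, exposed to compounds 17 h at 37C. LiveBLAzer B/G FRET substrate added for 1 h at room temperature; beta-lactamase reporter read by fluorescence intensity.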

Where “and” joins values, the source holds several entries; their conditions need not be identical. Identical values can stand only once. Records with an inconclusive call do not appear. Some structures have more than one record in an assay (separate samples or runs), and their calls can disagree. Calls of active or inactive are those of the source. Unless noted, calls come from the whole dose curve; as a rule, active = well fitted curve in the direction sought with a large enough effect in the repeat runs; inconclusive = weak or mixed curves; inactive = no such curve, though single readings can be large; an effect the other way counts as inactive or inconclusive.

Peroxisome proliferator-activated receptor gamma (Homo sapiens), sequence (P37231 whole entry, looked up): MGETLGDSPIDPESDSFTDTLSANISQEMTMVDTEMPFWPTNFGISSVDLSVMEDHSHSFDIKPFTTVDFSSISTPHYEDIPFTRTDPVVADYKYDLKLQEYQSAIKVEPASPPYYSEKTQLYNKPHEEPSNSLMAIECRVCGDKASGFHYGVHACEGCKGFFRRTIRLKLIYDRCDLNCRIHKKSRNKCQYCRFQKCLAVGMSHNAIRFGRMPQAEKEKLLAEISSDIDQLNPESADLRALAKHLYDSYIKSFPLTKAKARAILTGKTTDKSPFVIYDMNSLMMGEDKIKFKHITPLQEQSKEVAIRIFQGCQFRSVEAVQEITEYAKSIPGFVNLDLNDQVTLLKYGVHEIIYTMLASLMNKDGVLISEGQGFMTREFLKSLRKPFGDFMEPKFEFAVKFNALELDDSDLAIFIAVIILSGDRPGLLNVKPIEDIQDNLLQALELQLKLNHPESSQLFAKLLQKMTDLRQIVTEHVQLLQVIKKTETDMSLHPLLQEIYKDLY
Aryl hydrocarbon receptor (Homo sapiens), sequence (P35869 whole entry, looked up): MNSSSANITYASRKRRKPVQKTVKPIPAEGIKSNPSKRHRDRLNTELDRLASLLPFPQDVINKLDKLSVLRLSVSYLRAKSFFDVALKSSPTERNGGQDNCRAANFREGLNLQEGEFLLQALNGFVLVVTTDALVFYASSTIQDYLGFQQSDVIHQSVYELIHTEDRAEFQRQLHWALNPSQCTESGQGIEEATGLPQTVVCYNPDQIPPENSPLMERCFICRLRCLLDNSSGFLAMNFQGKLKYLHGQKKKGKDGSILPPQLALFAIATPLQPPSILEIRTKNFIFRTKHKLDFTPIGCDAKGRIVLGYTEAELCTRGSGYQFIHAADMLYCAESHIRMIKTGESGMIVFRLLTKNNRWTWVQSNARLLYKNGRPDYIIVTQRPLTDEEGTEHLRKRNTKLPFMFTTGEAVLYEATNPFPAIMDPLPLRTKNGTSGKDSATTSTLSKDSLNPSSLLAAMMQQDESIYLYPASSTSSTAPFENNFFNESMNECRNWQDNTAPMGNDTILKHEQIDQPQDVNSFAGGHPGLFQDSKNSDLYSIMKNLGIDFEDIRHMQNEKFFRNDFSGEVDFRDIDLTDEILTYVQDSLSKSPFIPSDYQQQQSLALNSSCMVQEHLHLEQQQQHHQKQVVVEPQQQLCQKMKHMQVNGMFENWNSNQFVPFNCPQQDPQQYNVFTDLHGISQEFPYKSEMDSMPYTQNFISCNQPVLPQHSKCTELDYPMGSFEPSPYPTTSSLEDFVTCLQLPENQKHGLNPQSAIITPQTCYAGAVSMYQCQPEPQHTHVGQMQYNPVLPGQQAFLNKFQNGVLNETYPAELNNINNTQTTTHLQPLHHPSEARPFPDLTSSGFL
Peroxisome proliferator-activated receptor delta (Homo sapiens), sequence (Q03181 whole entry, looked up): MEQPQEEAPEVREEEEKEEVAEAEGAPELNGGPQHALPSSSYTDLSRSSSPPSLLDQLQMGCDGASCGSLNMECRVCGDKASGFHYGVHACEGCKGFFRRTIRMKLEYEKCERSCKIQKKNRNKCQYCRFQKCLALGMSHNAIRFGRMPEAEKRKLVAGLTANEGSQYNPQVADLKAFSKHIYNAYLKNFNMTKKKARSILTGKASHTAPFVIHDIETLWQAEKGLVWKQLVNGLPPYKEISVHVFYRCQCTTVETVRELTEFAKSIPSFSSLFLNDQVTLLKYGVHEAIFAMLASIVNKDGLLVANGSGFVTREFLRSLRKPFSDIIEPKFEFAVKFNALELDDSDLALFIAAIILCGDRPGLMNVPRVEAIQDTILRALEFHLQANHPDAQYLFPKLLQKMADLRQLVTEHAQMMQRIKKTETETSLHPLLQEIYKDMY
Vitamin D3 receptor (Homo sapiens), sequence (P11473 whole entry, looked up): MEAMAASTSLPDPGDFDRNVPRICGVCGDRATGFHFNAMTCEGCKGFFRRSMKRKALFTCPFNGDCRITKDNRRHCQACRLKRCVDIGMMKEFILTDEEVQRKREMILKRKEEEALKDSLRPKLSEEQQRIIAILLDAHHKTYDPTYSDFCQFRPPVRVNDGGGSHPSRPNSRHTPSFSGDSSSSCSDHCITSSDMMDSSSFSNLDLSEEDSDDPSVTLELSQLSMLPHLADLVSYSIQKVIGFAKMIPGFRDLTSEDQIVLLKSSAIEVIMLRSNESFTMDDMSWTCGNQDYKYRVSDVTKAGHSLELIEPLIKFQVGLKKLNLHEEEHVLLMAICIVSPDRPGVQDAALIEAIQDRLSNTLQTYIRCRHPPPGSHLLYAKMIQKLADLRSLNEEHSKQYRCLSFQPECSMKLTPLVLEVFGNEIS
Bile acid receptor (Homo sapiens), sequence (Q96RI1 whole entry, looked up): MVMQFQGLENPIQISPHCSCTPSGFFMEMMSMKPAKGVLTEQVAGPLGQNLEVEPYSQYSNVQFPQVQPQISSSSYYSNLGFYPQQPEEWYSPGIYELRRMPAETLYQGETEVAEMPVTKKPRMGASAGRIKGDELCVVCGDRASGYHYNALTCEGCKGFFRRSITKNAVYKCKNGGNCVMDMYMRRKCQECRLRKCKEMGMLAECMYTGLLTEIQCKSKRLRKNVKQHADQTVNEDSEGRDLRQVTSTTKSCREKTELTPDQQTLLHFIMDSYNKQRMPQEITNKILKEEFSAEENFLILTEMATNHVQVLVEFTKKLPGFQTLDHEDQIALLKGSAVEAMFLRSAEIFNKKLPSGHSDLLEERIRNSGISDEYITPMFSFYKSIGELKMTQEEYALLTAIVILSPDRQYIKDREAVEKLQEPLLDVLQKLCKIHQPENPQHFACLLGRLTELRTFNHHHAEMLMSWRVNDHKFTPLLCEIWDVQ

Take `Nc1ccc2c(c1)CN1C(=O)c3ccccc3C1=N2`: the Potency result in [1], in test [2], in [3], in test [5] and in test [6] was “inactive” each time. In addition, the molecule was called inactive in test [4] and in test [7].
Turning to `CC(C)c1c(C(=O)Nc2ccccc2)c(-c2ccccc2)c(-c2ccc(F)cc2)n1CC[C@@H](O)C[C@@H](O)CC(=O)O`, the Potency entry in test [8], in test [9], in test [1], in test [2], in test [3] and in test [5] was “inactive” each time. The Potency entry in [11], in [6], in test [12] and in test [13] was “inactive” throughout. The Potency in test [10] is 13.2 µM (active). For the same molecule, the molecule was called inactive in [4].
Consider `CC(=O)CC(c1ccccc1)c1c(O)c2ccccc2oc1=O` (centres undefined), for which the Potency entry in [9], in [1], in test [10], in test [2], in [3] and in [5] was “inactive” in each case. In addition, the Potency entry in test [11], in [6], in [12] and in [13] was “inactive” throughout.
As to `CC(=O)Nc1c(I)c(NC(C)=O)c(I)c(C(=O)O)c1I`, the Potency entry in [9], in [1], in [10], in test [2], in test [3] and in test [5] was “inactive” throughout. The Potency entry in test [11], in test [6] and in test [12] was “inactive” each time.
In the case of `Nc1ccc(O)c([N+](=O)[O-])c1`, the Potency in [14] is 43.3 µM (active). Further, the Potency result in test [15], in test [5], in test [16] and in test [11] was “inactive” throughout. Also, in test [4], the molecule was classed as inactive.
Consider `COc1ccc2cc(S(=O)(=O)N[C@H](CC(=O)N[C@H](Cc3ccc(CN4[C@H](C)CCC[C@@H]4C)cc3)C(=O)N(C)C(C)C)c3ccc4c(c3)OCO4)ccc2c1`, for which the Potency in test [8] was 46 µM (active); in test [9] it was 23 µM (active); in [1], 46.3 µM (active); in test [2], 18.3 µM (active); in test [5], 14.7 µM (active); in [11], 29.2 µM (active). Further, the results for the Potency in [6] and in test [12] were 26.1 µM (active) and 52 µM (active), respectively. The Potency result in [14], in test [3] and in [13] was “inactive” throughout. The molecule was classed as inactive in [4] and in [7].
Consider `CN(C)CCOC(c1ccccc1)c1ccccc1`, for which the Potency entry in test [8], in test [9], in test [1], in [10], in test [2] and in test [3] was “inactive” throughout. The Potency result in test [5], in test [11], in test [6] and in [12] was “inactive” each time. Moreover, the molecule was called inactive in [4].
`COc1cccc(O)c1O`: in test [14], the Potency was 31.8 µM (active). Further, the Potency result in test [1], in test [2], in [5], in [16], in [11] and in test [17] was “inactive” in each case. For the same molecule, the Potency result in [6] and in [12] was “inactive” each time.
Consider `CCCCCCCCCCCC[N+](C)(C)Cc1ccccc1`, for which the Potency result in test [8] was “inactive and 67.3 µM (active)”; in [9], 59.2 µM (active); in [1], 17 µM (active) and 15 µM (active) and 26.6 µM (active); in test [2], 26.8 µM (active) and 29.7 µM (active); in test [3], 34 µM (active) and 18.9 µM (active) and 16.8 µM (active); in test [5], 27 µM (active) and 18.9 µM (active) and 23.7 µM (active). Further, the Potency in test [11] is 19.1 µM (active) and 18.9 µM (active) and 15 µM (active); in test [17], 26.6 µM (active); in test [6], 17 µM (active) and 21.2 µM (active); in [12] it was 53.9 µM (active) and 59.7 µM (active) and 29.8 µM (active). In addition, the Potency result in test [14] and in [13] was “inactive” throughout.
In the case of `CCCCC(CC)C(=O)O` (centres undefined), the Potency result in [8], in test [9], in [15], in test [18], in test [1] and in [10] was “inactive” each time. Besides, the Potency result in test [2], in test [3], in test [5], in test [16], in test [11] and in test [17] was “inactive” in each case. Further, the Potency result in test [6] and in [12] was “inactive” each time. The molecule was called inactive in [4].
On to `Nc1ccc([N+](=O)[O-])cc1O`, for which the Potency in [8] was 24.3 µM (active); in test [14], 13.7 µM (active); in [9], 38.6 µM (active). In addition, the Potency result in [2], in test [3] and in [5] was “inactive” throughout. Moreover, the molecule was called inactive in [4].
As to `CN[C@H]1CC[C@@H](c2ccc(Cl)c(Cl)c2)c2ccccc21`, the Potency entry in test [14] and in [9] was “inactive” throughout. The Potency is 18.8 µM (active) in test [2]; 21.1 µM (active) in [5]; 23.7 µM (active) in test [11]; 23.7 µM (active) in test [6]; 26.6 µM (active) in test [12].
Regarding `C1=CC2C3C=CC(C3)C2C1` (centres undefined), the Potency result in [8], in test [9], in test [2], in [3], in test [11] and in test [12] was “inactive” throughout. Besides, the call in [4] was inactive.
In the case of `COc1ccc(C(Cl)=C(c2ccc(OC)cc2)c2ccc(OC)cc2)cc1`, the Potency entry in [8], in [14], in test [9], in test [1], in [2] and in [3] was “inactive” in each case. Further, the Potency result in test [5], in [16], in test [11], in test [17], in test [6] and in [12] was “inactive” throughout. In addition, the Potency result in test [13] was “inactive”. In [4], the result was inactive.

The values above are taken from PubChem BioAssay (Tox21).
